Measurements reported in PubChem BioAssay (NCATS).
Results filed as inconclusive are left out. Calls of active or inactive are those of the source. Unless noted, the call rests on the fitted dose curve.

Key:
[1] = molecular target: Estrogen receptor (Homo sapiens) (UniProt P03372); assay: qHTS assay for small molecule agonists of estrogen receptor alpha signaling (AID 588514);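 further: 0% = vehicle only and 100% = reference agonist; nearly all actives have a fitted effect of over 70% in size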
Method in brief: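 Reporter-gene assay. […] controls beta-lactamase in HEK 293 GripTite cells; after 18 hrs with compound, CCF4 substrate is added for 2 hrs and fluorescence is read.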

[2] = molecular target: Androgen receptor (Homo sapiens) (UniProt P10275); assay: qHTS assay for small molecule agonists of androgen receptor signaling (AID 588515; active means well fitted curve in the direction sought with a large enough effect in the signal ratio, with a control signal flat; the % refers to the signal ratio; further: on the % scale 0 is the no-effect control and ±100 the full control effect); settings: AR-UAS-bla HEK293, beta-lactamase ratio, agonist 16 h; activation: hits give high values
Androgen receptor (Homo sapiens), sequence (P10275 whole entry, looked up): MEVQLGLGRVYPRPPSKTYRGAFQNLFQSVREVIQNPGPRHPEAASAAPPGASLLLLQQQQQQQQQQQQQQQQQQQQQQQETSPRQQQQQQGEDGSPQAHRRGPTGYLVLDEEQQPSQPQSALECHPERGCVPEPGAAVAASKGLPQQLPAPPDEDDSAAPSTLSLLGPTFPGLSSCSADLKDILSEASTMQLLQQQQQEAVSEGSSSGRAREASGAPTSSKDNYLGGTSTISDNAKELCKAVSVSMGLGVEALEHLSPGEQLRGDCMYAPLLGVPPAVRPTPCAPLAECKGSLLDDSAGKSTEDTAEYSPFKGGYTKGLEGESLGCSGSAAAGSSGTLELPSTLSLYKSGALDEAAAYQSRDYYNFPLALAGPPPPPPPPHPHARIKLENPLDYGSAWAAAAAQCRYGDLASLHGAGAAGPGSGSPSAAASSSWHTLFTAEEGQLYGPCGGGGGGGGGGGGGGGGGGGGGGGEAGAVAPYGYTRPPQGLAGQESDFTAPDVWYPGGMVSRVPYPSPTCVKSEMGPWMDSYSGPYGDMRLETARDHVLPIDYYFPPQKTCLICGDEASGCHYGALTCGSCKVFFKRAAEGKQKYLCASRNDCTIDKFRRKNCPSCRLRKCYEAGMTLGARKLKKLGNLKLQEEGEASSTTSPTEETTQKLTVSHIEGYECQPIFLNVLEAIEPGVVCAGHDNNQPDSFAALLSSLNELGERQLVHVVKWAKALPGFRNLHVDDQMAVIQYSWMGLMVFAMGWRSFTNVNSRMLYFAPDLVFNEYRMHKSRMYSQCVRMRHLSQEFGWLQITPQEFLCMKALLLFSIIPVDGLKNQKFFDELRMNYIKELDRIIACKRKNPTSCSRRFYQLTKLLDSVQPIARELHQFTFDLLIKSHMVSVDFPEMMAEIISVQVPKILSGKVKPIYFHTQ
Method in brief: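 EC50 and efficacy came from Hill fits of titrations (up to 92 uM) normalized to 30 nM R1881 as 100% and DMSO as 0%. Compound exposure was 16 h at 37 C on AR-UAS-bla HEK293 cells, with a 405/460/530 nm CCF4 fluorescence read.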

[3] = molecular target: Bile acid receptor (Homo sapiens) (UniProt Q96RI1); assay: qHTS assay for small molecule antagonists of farnesoid X receptor signaling (AID 588526); further: on the % scale 0 is the no-effect control and ±100 the full control effect
Bile acid receptor (Homo sapiens), sequence (Q96RI1 whole entry, looked up): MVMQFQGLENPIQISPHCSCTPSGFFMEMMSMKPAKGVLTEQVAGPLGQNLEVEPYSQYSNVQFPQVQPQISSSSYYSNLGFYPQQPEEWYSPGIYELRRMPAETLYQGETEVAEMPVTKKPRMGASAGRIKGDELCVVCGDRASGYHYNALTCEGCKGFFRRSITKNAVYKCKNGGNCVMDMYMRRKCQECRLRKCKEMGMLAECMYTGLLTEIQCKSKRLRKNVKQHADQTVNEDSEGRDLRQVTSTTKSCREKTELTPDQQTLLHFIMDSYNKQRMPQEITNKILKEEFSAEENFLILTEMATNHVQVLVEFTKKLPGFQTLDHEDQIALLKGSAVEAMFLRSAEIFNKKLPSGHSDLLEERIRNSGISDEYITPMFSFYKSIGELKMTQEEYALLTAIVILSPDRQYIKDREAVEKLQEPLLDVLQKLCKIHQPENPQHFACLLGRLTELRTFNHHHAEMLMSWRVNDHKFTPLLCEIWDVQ
Method in brief: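 Antagonist mode: titrated compounds tested against chenodeoxycholic acid stimulation (normalized to 50 uM CDCA and DMSO) in GeneBLAzer HEK293T cells for 16 h. Beta-lactamase read by CCF4 fluorescence; IC50 from Hill fits.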

[4] = molecular target: Glucocorticoid receptor (Homo sapiens) (UniProt P04150); assay: qHTS assay for small molecule antagonists of glucocorticoid receptor signaling (AID 588533; active means well fitted inhibition curve with a large enough effect in the signal ratio, with a control signal flat, not every such curve was filed as active; the % refers to the signal ratio; further: on the % scale 0 is the no-effect control and ±100 the full control effect)
Glucocorticoid receptor (Homo sapiens), sequence (P04150 whole entry, looked up): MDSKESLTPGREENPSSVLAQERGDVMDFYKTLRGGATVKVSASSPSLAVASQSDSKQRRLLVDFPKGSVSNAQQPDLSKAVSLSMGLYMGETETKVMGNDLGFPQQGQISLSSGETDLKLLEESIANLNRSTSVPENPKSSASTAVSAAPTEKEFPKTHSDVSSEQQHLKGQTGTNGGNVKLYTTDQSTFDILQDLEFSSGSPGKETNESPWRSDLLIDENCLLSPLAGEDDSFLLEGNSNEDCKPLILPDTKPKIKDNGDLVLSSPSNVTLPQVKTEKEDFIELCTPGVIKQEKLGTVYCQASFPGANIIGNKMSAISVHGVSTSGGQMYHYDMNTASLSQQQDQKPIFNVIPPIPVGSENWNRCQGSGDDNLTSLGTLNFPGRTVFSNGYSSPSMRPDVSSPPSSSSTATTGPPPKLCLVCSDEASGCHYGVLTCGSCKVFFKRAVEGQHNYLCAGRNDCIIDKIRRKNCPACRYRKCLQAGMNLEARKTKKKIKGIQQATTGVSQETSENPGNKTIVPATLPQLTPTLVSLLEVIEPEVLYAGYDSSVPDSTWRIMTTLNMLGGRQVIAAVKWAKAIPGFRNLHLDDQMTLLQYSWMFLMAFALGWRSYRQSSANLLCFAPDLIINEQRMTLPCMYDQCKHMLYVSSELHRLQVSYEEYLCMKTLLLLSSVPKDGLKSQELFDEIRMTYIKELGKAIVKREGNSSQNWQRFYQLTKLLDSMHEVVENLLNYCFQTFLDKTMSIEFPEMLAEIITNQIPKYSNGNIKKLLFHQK
Method in brief: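 Antagonist-mode qHTS: compound titrations added to GRE-bla HeLa cells, then dexamethasone 2 nM final; 18 h, 37 C. CCF4 FRET fluorescence normalized to dexamethasone and DMSO; IC50 from Hill fit.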

[5] = molecular target: Peroxisome proliferator-activated receptor delta (Homo sapiens) (UniProt Q03181); assay: qHTS assay for small molecule antagonists of peroxisome proliferator-activated receptor delta signaling (AID 588535; active means well fitted inhibition curve with a large enough effect in the signal ratio, with a control signal flat, not every such curve was filed as active; the % refers to the signal ratio)
Peroxisome proliferator-activated receptor delta (Homo sapiens), sequence (Q03181 whole entry, looked up): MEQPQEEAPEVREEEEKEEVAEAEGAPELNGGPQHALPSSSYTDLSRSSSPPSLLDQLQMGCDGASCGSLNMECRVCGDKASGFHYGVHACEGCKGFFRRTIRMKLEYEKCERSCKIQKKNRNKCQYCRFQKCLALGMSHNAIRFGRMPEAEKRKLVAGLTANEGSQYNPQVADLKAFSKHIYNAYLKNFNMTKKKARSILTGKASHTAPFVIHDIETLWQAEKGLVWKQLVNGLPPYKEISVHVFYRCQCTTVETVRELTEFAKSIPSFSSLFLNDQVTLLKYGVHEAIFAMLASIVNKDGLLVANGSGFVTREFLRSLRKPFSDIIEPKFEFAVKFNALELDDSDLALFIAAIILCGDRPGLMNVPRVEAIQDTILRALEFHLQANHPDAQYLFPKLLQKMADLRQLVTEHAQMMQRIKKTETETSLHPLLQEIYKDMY
Method in brief: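 Cells were seeded at 4000 per well in assay medium containing 2% charcoal/dextran FBS and held 5 hrs at 37 C. Compounds were then added for 18 hrs. CCF4 substrate was applied for 2 hrs at room temperature before fluorescence reading.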

[6] = molecular target: Vitamin D3 receptor (Homo sapiens) (UniProt P11473); assay: qHTS assay for small molecule antagonists of vitamin D receptor signaling (AID 588541);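 further: receptor activated by calcitriol during compound treatment; series mostly up to about 77 µM; on the % scale 0 is the no-effect control and ±100 the full control effect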
Vitamin D3 receptor (Homo sapiens), sequence (P11473 whole entry, looked up): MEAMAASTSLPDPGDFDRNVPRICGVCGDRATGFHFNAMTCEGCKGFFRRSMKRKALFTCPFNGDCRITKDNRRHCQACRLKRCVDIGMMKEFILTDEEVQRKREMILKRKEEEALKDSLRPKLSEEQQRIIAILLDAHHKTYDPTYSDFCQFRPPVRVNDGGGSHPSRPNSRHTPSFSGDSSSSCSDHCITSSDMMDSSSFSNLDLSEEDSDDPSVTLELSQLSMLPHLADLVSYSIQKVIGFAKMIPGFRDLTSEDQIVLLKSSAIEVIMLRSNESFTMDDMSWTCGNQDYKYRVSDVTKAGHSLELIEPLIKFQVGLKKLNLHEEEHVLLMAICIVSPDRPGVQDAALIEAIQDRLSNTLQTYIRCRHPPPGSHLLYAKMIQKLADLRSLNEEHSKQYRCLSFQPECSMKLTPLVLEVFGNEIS
Method in brief: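 VDR-UAS-bla HEK293T cells in 2% charcoal-stripped FBS were stimulated with 1-alpha,25-dihydroxyvitamin D3 (3 nM final) plus compound for 16 h at 37 C. The beta-lactamase CCF4 readout was normalized to 50 nM agonist and DMSO, and Hill fits gave IC50.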

[7] = molecular target: Androgen receptor (Homo sapiens) (UniProt P10275); assay: qHTS assay for small molecule antagonists of androgen receptor signaling (AID 588516; active means well fitted curve in the direction sought with a large enough effect in the signal ratio, with a control signal flat, not every such curve was filed as active; the % refers to the signal ratio; further: on the % scale 0 is the no-effect control and ±100 the full control effect)
Method in brief: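 Antagonist-mode qHTS: inhibition of R1881 (10 nM)-driven beta-lactamase expression in GripTite HEK 293 cells is measured after 16 h; values are Hill-derived IC50s normalized between R1881 and DMSO wells.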

[8] = qHTS assay for small molecule agonists of the antioxidant response element (ARE) signaling pathway (AID 651741; active means well fitted activation curve with a large enough effect in the signal ratio; the % refers to the signal ratio; further: potency means the concentration at half of the fitted maximal effect; on activation: % of control where 0% means no effect)
Method in brief: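 HepG2 ARE-bla cells plated at 2,000 cells/well and incubated 5 h at 37 C/5% CO2 received 23 nL compound in DMSO. After 16 h at 37 C, LiveBLAzer B/G FRET substrate was applied for 2 h at room temperature and fluorescence read.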

[9] = molecular target: Vitamin D3 receptor (Homo sapiens) (UniProt P11473); assay: qHTS assay for small molecule agonists of vitamin D receptor signaling (AID 588543);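 further: 0% = DMSO basal and 100% = reference agonist control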
Method in brief: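 qHTS in agonist mode: compound titrations stimulate a VDR-driven β-lactamase reporter in HEK293T cells over 16 h at 37 °C. Response normalized to 50 nM 1α,25-dihydroxyvitamin D3 = 100%, DMSO = 0%; Hill fitting gives EC50 and maximal response.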

Estrogen receptor (Homo sapiens), sequence (P03372 whole entry, looked up): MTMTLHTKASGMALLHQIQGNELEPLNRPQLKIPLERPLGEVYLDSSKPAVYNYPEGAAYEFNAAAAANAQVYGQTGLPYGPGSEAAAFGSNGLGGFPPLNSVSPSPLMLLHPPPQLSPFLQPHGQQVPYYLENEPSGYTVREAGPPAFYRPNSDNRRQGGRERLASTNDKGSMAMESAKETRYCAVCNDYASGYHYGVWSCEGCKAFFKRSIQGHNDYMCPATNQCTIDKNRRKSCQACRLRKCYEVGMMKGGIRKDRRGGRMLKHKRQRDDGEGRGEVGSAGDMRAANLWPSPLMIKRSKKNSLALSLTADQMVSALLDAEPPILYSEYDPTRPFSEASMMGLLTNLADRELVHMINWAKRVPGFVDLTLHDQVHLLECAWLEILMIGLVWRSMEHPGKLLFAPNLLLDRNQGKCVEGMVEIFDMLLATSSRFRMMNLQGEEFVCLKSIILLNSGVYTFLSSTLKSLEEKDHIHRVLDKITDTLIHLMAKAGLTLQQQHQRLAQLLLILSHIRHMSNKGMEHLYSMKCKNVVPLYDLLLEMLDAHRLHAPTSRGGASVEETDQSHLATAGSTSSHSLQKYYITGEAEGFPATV

CN=C(N)NCC1CCOC1 (centres undefined)
inactive: Potency [1] | activation [2] 2.67% | Potency [3] | Potency [4] | Potency [5] | Potency [6]

CN(C)Cc1cc(CN(C)C)c(O)c(CN(C)C)c1
inactive: Potency [1] | activation [2] -17.5% | outcome [7] | Potency [3] | Potency [4] | Potency [8]

FC(F)(F)c1ccc(Cl)c(Cl)c1
inactive: Potency [1] | activation [2] 6.47% | outcome [7] | Potency [4] | Potency [5] | outcome [9]

CCc1c(C(=O)O)c(=O)cnn1-c1ccc(Cl)cc1
inactive: Potency [1] | Potency [3] | Potency [4] | Potency [5] | outcome [9] | Potency [8]

CCCCC(CC)COP(=O)(O)OCC(CC)CCCC (centres undefined)
inactive: Potency [1] | Potency [3] | Potency [6] | outcome [9]

CCO[Si](CCC#N)(OCC)OCC
inactive: Potency [1] | Potency [3] | Potency [4]

CCOC(=O)C(C)Oc1ccc(Oc2cnc3cc(Cl)ccc3n2)cc1 (centres undefined)
inactive: Potency [1] | Potency [3] | Potency [6]

CC(=O)CC(=O)Nc1ccccc1C
inactive: Potency [1] | Potency [4] | Potency [6] | outcome [9]

c1ccc2cc3ccccc3cc2c1
inactive: Potency [1] | Potency [3] | Potency [4] | Potency [6] | Potency [8]

C/C=C/C/C=C\CCCCCCCCOC(C)=O
inactive: Potency [1] | Potency [3] | Potency [6] | outcome [9] | Potency [8]

Nc1ccc(N)c2c1C(=O)c1c(N)ccc(N)c1C2=O
active: Potency [8] 27.3 µM
inactive: Potency [1] | activation [2] 5.62% | outcome [7] | Potency [3]

CC(=O)Nc1ccc(N=Nc2cc(C)ccc2O)cc1
inactive: Potency [1] | activation [2] -4.42% | outcome [7] | Potency [4] | Potency [5] | outcome [9]

CC1(C)[C@@H]([C@@H](Br)C(Br)(Br)Br)[C@H]1C(=O)O[C@H](C#N)c1cccc(Oc2ccccc2)c1
active: Potency [8] 21.7 µM
inactive: Potency [1] | activation [2] -17.3% | Potency [4] | outcome [9]
